A3A deaminase: APOBEC3A ssDNA deaminase inhibitors, primary screen, selectivity assay for APOBEC3G inhibitor project, biochemical, FAM/TAMRA oligo cleavage fluorescence; inhibition, % at 20 µM; recombinant A3A, FAM/TAMRA ssDNA deamination fluorescence; DNA dC->dU-editing enzyme APOBEC-3A (Homo sapiens), P31941; hit rate 0.41% among 330,000;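 active means at least 40% inhibition at 20 µM here, with at most 30% in a related deaminase screen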;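 further: plate controls were A3A with DMSO for no effect and wells lacking A3A enzyme for full effect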
Target sequence (P31941 whole entry, looked up): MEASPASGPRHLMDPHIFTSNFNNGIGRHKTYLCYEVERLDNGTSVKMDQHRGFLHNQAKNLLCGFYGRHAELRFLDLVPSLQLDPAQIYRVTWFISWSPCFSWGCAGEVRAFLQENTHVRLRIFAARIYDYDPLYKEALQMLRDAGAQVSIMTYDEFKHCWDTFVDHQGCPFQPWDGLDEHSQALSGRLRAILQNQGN
APOBEC3G inh: APOBEC3G DNA deaminase inhibitors, primary screen, biochemical, fluorescence, single-stranded DNA substrate, uHTS; DNA dC->dU-editing enzyme APOBEC-3G (Homo sapiens), Q9HC16; recombinant A3G, ssDNA deamination FAM/TAMRA fluorescence; inhibition, % at 20 µM; hit rate 0.28% among 330,000; AID 493012, 2011;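 active means inhibition of at least 40% at 20 µM, with no more than 30% in the related APOBEC3A deaminase screen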;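 further: plate controls were DMSO wells with A3G for no effect and wells lacking A3G enzyme for full effect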
PABP FP inh: PABP poly(A) RNA binding inhibitors, primary screen, biochemical, fluorescence polarization, uHTS. Polyadenylate-binding protein 1 (Homo sapiens), P11940. calls only at 35 µM. hit rate 1% among 290,000;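 further: calls also rest on retests at 20 µM and on dose response follow-up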
MLLE-PAM2 inh: inhibitors of PABP1 MLLE–PAM2 peptide binding, primary screen, biochemical, fluorescence polarization, FITC-PAM2, GST-MLLE; Polyadenylate-binding protein 1 (Homo sapiens), P11940; inhibition, % at 20 µM; hit rate 0.36% among 360,000; AID 588489, 2011; in the data active means inhibition above about 35%, passing the limit was not always enough;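 further: plate controls were DMSO wells with GST-MLLE for no effect and wells lacking GST-MLLE protein for full effect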
eIF4H inh: human eIF4H binding inhibitors, primary screen, translation initiation inhibitor project, biochemical, uHTS, fluorescence polarization; hit rate 0.94% among 290,000; eIF4H fluorescence polarization binding assay; inhibition, % at 35 µM; Eukaryotic translation initiation factor 4H (Homo sapiens), Q15056;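 further: calls also rest on retests at 20 µM and on dose response follow-up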
PHOSPHO1 block: PubChem AID 1565; Phosphoethanolamine/phosphocholine phosphatase (Homo sapiens), Q8TCT1; recombinant PHOSPHO1, absorbance phosphatase assay; hit rate 1.1% among 290,000; inhibition, % at 13.3 µM; in the data active means inhibition above about 60%
Target sequence (Q8TCT1 whole entry, looked up): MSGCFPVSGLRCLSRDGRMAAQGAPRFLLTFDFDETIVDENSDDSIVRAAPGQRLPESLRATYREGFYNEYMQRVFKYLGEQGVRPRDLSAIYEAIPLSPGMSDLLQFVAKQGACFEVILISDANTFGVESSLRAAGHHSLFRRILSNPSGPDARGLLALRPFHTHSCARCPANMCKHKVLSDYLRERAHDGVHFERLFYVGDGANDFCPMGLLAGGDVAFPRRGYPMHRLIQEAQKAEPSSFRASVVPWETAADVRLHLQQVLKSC
An asterisk follows results filed as active; i = inactive; u = inconclusive; x = not tested or not shown; + = active, no number. The list is not random: actives were taken first. Their share in the collection is about 2.6%. Unless noted, how the calls were made is not given here.

SMILES	A3A deaminase	APOBEC3G inh	PABP FP inh	MLLE-PAM2 inh	eIF4H inh	PHOSPHO1 block
CCOC(=O)C1(C)/C(=N/Nc2ccccc2)C(=O)C(=O)N1c1ccccc1 (centres undefined)	-4	22	i	0	-3	99*
CCOc1ccc(Cc2nnc(SCC(=O)Nc3ccc(OC)cc3)n(N)c2=O)cc1	1	-5	x	-7	x	x
Cc1ccc(S(=O)(=O)/N=C2/NC(=O)/C(=C\c3ccccc3)S2)cc1	4	5	x	12	x	x
Cc1c(O)ccc2cc(S(=O)(=O)c3ccccc3)c(=O)oc12	1	-5	i	44*	10	29
NC(=O)CSc1nnc(-c2ccccc2F)n1C1CC1	-4	-14	i	-6	10	23
CN(C(=O)COC(=O)c1nn(C)c(=O)c2ccccc12)c1c(N)n(Cc2ccccc2)c(=O)[nH]c1=O	0	-9	x	-10	x	x
Cc1ccc(C(=O)Nc2cc([N+](=O)[O-])ccc2C)cc1	-4	-9	i	6	2	-3
O=c1c2c3c(sc2[nH]c(=S)n1Cc1ccco1)CCC3	90	69	+	5	81*	56
O=C(CN1C(=O)S/C(=C\c2ccccc2)C1=O)NNC(=O)c1ccccc1O	0	0	+	5	7.4*	2
Cc1oc(-c2ccccc2F)nc1CSCC(=O)NC1CC1	-6	-3	i	20	-6	75*
Cc1ccccc1/C=C/C(=O)NCC(=O)N1CCC(N(C)C2CCCCC2C)CC1 (centres undefined)	-1	-2	i	5	3	-15
COc1ccc2oc(=O)c(C(=O)OCc3ccccc3)cc2c1	-3	-4	i	43*	-4	24
CCCOc1ccc(C(=O)NC(=S)Nc2nc3ccccc3s2)cc1	-1	-1	i	-44	-2	85*
O=C(O)C1Sc2[nH]c(=O)sc2C2c3cc(Cl)ccc3OC(=O)C12 (centres undefined)	-3	-4	+	15	14	89*
O=C(O)c1ccc(-c2ccc(/C=N/Nc3ccc([N+](=O)[O-])cc3)o2)cc1	-15	-23	i	-140	45	27
COC/C=C/C1=CC2=CC(=O)C(C)(OC(=O)c3cnc4ccccc4n3)C(=O)C2=CN1Cc1ccccc1 (centres undefined)	6	14	i	1	59*	13
COCCCNC(=O)CSc1ccsc1[N+](=O)[O-]	3	-5	i	14	3	20
NC(=O)N/N=C/c1cn(-c2ccccc2)nc1-c1ccccc1	5	-8	i	-6	2	49
CN(Cc1cn(-c2ccccc2)nc1-c1ccc2c(c1)OCO2)Cc1nccn1C	0	-1	i	6	-7	0
Cc1c(CCC(=O)O)c(=O)oc2c(C)c3occ(-c4ccc(Br)cc4)c3cc12	0	-7	+	-14	72*	-2
COc1ccc(C2NC3=C(CCCC3)C(C#N)(C#N)C2(C#N)C#N)cc1 (centres undefined)	-5	-8	u	x	u	-3
NS(=O)(=O)c1ccc(N/N=C/c2ccc(O)c(O)c2O)c([N+](=O)[O-])c1	x	x	i	42*	96*	29
COc1ccc(-c2ccc(-c3noc(-c4cccs4)n3)c(OC)n2)cc1	-3	4	+	-47	29*	-10
O=C(CSc1ccc2c(c1)OCCO2)NCCc1ccc(Cl)cc1Cl	-3	-13	i	40*	-12	3
COCCn1nnnc1C(c1cc2cc(C)ccc2[nH]c1=O)N1CCCCCC1 (centres undefined)	-1	12	i	21	0	92*
SMILES	A3A deaminase	APOBEC3G inh	PABP FP inh	MLLE-PAM2 inh	eIF4H inh	PHOSPHO1 block
C=CCn1c(Cc2cccs2)nnc1SCC(=O)c1ccc2ccccc2c1	-1	-8	i	-78	1	53
CC1CCN(C(=O)CSc2nnc(-c3ccc(S(=O)(=O)N4CCOCC4)cc3)n2C)CC1	-3	-5	+	-7	53*	-8
Cc1ccc(C)c(NC(=O)NNC(=O)CCc2ccccc2)c1	2	-3	i	-10	-8	36
O=C(N/N=C/C=C\c1ccco1)c1cccnc1	9	4	+	2	62*	13
CCOC(=O)CC(=O)CSc1ccc2nnc(-c3ccc(C)cc3)n2n1	10	-7	i	12	-5	68*
Cc1ccc(Nc2nc(C)cs2)cc1	1	-8	i	-57	0	65*
Cc1cc(C(F)(F)F)nc(SCC(=O)NC2=NC(=O)C(C)S2)n1 (centres undefined)	-2	-4	i	44*	-2	52
O=C(CN(c1ccccc1)S(=O)(=O)c1ccccc1[N+](=O)[O-])Nc1ccccc1C(=O)N1CCOCC1	-5	-7	i	2	-3	23
O=c1c2ccccc2nc(N/N=C/c2ccc(O)cc2)n1O	-6	-5	i	18	2	88*
O=C(CNC(=O)c1ccccc1)N=Nc1c(O)[nH]c2ccc(Br)cc12	-3	-1	i	5	-2	-5
Cc1cc(C)n(-c2nc(SCCN(C)C)c3c4c(sc3n2)COC(C)(C)C4)n1	-2	-5	i	-7	-2	43
CC1CCCC(C)N1C(=O)COC(=O)c1cccs1 (centres undefined)	-2	-5	x	13	x	x
C/C(N)=C(/C#N)C(=O)CSc1nc2ccc(C)cc2[nH]1	-3	-2	i	-86	2	72*
CCCCN(C)S(=O)(=O)c1ccc(C(=O)Nc2nnc(C3=COCCO3)o2)cc1	-1	-8	i	2	22	-4
CCc1cc(C(=O)c2ccccc2OC)c(N)s1	-6	-5	i	37*	-5	-3
c1cc(N2CCCCC2)nc(N2CCCCC2)n1	x	x	x	-1	x	x
N#CC1=C(N)NC(=S)C(C(N)=O)C1c1ccc([N+](=O)[O-])cc1 (centres undefined)	-1	11	i	39*	8	-5
CCOC(=O)C1=NS(=O)(=O)NC(C)=C1	5	1	x	15	x	x

High-throughput results (PubChem)
